# An excerpt weighted towards active compounds, which were near 18% of everything screened.
# LDHA block: blocks human lactate dehydrogenase A; P00338; purified LDHA, NADH/diaphorase-resazurin fluorescence; hits give low values; activity change, % (values are at about 110 or 230 µM); 480,000 tested, 0.15% active; AID 1347041; in the data active means activity change below about -30%; inconclusive means mostly about -25% to -30%
#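 Enzyme activity of human lactate dehydrogenase 5 (2 nM; 0.06 mM NADH, 0.2 mM pyruvate, 5 min, RT) is measured via a resazurin/diaphorase fluorescence readout of residual NADH.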
# DT40 TDP1 no CPT: qHTS for Inhibitors of human tyrosyl-DNA phosphodiesterase 1 (TDP1): qHTS in cells in absence of CPT; DT40 Tdp1-/- hTDP1 cells, no CPT, ATP luminescence, 48 h; 420,000 tested, 15% active; Potency, µM (series often up to 46.2 µM), usual class: inhibitors; further: nearly all actives have a fitted effect of over 55% in size
#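 Camptothecin absent (DMSO only). Human TDP1-complemented DT40 knockout cells, 400 cells/well, 37 °C for minimum 48 hr; ATP measured via CellTiter-Glo, 30 min dark incubation, luminescence.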
# Gal4-VP16 FLuc: counter-screen for ROR gamma inhibitors: Gal4-VP16 reporter. Drosophila S2 Gal4-VP16 UAS-luciferase, luminescence, 20 h. Potency, µM (doses to about 53.6 µM), hits mostly inhibitors. 310,000 tested, 3.5% active. AID 2546;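 further: Gal4-VP16 expression switched on by copper sulfate through the metallothionein promoter; nearly all actives have a fitted effect of over 50% in size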
# DT40 TDP1 CPT: growth inhibition of DT40 Tdp1-/-;hTDP1 cells with camptothecin (screen for TDP1 inhibitors); chicken DT40 Tdp1-/-;hTDP1 cells + 20 nM CPT, ATP luminescence, 48 h; Potency, µM (series often up to 46.2 µM), most hits filed as inhibitors; 420,000 tested, 12% active; AID 686979; further: nearly all actives have a fitted effect of over 55% in size
#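 Cell growth measured by CellTiter-Glo luminescence after a minimum 48 h, 37 C compound exposure with 20 nM CPT in Tdp1-knockout DT40 cells stably expressing hTDP1, seeded 400/well; qHTS titration format.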
# RORg inh: ROR gamma (mouse) transcription inhibition | P51450 | Drosophila S2 Gal4-RORgamma UAS-luciferase reporter, 20 h | Potency, µM (top dose mostly 53.6 µM), usual class: inhibitors | 310,000 tested, 5.4% active; further: nearly all actives have a fitted effect of over 60% in size
# Target sequence (P51450 whole entry, looked up, the tested form may be a part): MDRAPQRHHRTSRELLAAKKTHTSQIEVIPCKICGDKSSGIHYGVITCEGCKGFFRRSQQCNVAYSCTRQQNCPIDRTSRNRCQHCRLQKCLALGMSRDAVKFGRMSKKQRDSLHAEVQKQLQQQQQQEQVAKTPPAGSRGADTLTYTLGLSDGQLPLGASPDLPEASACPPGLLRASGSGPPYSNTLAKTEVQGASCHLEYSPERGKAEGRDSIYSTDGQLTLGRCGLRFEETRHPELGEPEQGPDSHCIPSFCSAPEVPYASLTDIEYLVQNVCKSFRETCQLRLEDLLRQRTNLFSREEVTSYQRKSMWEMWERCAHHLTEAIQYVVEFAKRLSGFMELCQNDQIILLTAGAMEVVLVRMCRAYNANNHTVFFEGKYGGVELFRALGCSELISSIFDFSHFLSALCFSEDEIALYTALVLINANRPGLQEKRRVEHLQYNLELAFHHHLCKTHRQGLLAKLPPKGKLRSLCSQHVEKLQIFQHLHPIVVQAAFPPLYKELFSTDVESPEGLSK
#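 Compounds are pin-transferred onto Drosophila Schneider cells expressing a copper-inducible Gal4–ROR gamma transactivation domain fusion. After 1 hr, copper sulfate is added to 700 uM final; luciferase is read 20 hr later.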
# IL1B secr inh: inflammasome signaling inhibition, IL-1 beta readout; THP-1 LPS/ATP IL-1B secretion, AlphaLISA, 16 h; hits give low values; activity change, % at 57.5 µM; 360,000 tested, 4.7% active; in the data active means activity change below about -50%; inconclusive means mostly about -30% to -49%
#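 THP-1 cells pretreated 1 hr with compounds (up to 57.5 uM final), then stimulated with LPS (250 ng/mL final) plus ATP (1.25 mM final); secreted IL-1B measured by AlphaLISA after 16 hr, decreased signal indicating inhibition.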
# A number is an active result; n = inactive; u = inconclusive; x = no result shown; ! = repeats disagree; [ ] = another dose, or the depositor's remark. Unless noted, the call rests on the fitted dose curve; in most records, active means well fitted curve in the direction sought with a large enough effect; inconclusive means small, poorly fitted or top-dose-only effect, or another doubt; inactive means no such curve, though single readings can be large; an effect the other way counts as inactive or inconclusive.
SMILES,LDHA block,DT40 TDP1 no CPT,Gal4-VP16 FLuc,DT40 TDP1 CPT,RORg inh,IL1B secr inh
CCc1nc2c(OCc3ccc(C(=O)OC)cc3)cccn2c1N(C)C(=O)CC(C)C,n,u,x,u,x,n
CC(C)c1ccc(CNC(C)(C)CO)cc1,n,x,x,x,x,x
O=C(CSc1nnc(-c2cccnc2)o1)c1ccc(S(=O)(=O)N2CCCC2)cc1,n,x,x,x,x,x
O=C(Nc1nnc(SCc2ccc(Cl)cc2)s1)c1cnccn1,n,u,14µM,u,13µM,n
CC(Nc1nc(-c2cccnc2)nc2ccccc12)c1ccccc1 (configuration not stated),n,u,x,u,x,n
Cc1nc(-c2cccc(NC(=O)c3cccs3)c2)cs1,n,u,n,n,n,n
Cc1cc(/C=N/NC(N)=S)c(O)c(/C=N/NC(N)=S)c1,n,u,0.45µM,n,0.2µM,n
CCCCN(C)CCNC(=O)c1cc(-c2ccc(Cl)s2)nc2ccccc12,n,23.1µM,x,23.1µM,x,x
CCCOc1c(Br)cc(C(=O)OCC(=O)c2cc(C)c(C)cc2C)cc1OC,n,x,x,x,x,x
Cc1onc(-c2c(F)cccc2Cl)c1C(=O)Nc1sc(C)c(C)c1C(N)=O,n,x,x,x,x,x
CC(C)CC(=O)Nc1cc(C(C)(C)C)ccc1O,n,x,x,x,x,x
CN(C)c1cccc2c1C(=O)c1ccccc1C2=O,n,u,n,n,n,u
COc1ccccc1C1=NS(=O)(=O)N(C)C(C(=O)Nc2ccc(C(C)=O)cc2)=C1,n,x,x,x,x,x
COc1cc(/C=N/NC(=O)c2csc3c2CCCC3)cc(OC)c1O,n,5.17µM,n,u,n,n
CCc1nc2c(OCCC3CCCCC3)cccn2c1N(C)C(=O)c1cccs1,n,21µM,x,29µM,x,-54
Cn1c(=O)[nH]c(=O)c2c1nc(N1CCCCC1)n2CCCSc1nc2ccccc2s1,n,13µM,n,13µM,u,u
CC(C)CC1C(=O)N(Cc2cn(CC3CCCCC3)nn2)CCS(=O)(=O)N1Cc1ccc(-c2cccc(C#N)c2)cc1 (configuration not stated),n,u,x,21µM,x,n
CC(SC(C)c1ccccc1F)C(=O)NC(N)=O (configuration not stated),n,x,x,x,x,x
O=C(CSc1nc2c(oc3ccccc32)c(=O)n1-c1ccccc1)Nc1ccccc1F,n,u,x,u,x,x
O=C(c1ccc(-n2cnnn2)cc1)N(C1CCCCC1)C1CCCCC1,n,n,n,n,n,n
COc1ccc(-c2c(-c3cc(OC)cc(OC)c3)n(C)c3ccc(-c4cc(F)cc(OC)c4)cc23)cc1,n,16.4µM,x,u,x,n
Cc1ccc(/C=C2/SC(=S)N(CCC(=O)N3CCN(c4ccccc4)CC3)C2=O)cc1,x,x,n,x,u,x
CCOC(=O)C(CC)Sc1nnc(COc2ccc(C)cc2)n1-c1ccccc1 (configuration not stated),n,u,n,21µM,n,n
Cc1nc2c(OCc3ccc(Cl)cc3)cccn2c1N(C)C(=O)CCC1CCCC1,n,23.1µM,x,14.6µM,x,n
NC(=O)C1CCN(c2nc(-c3ccccc3)nc3ccccc23)CC1,n,n,n,n,n,-54
SMILES,LDHA block,DT40 TDP1 no CPT,Gal4-VP16 FLuc,DT40 TDP1 CPT,RORg inh,IL1B secr inh
FC(F)(F)c1cccc(NC(=S)Nc2cccc(NC(=S)Nc3cccc(C(F)(F)F)c3)n2)c1,n,21µM,u,29µM,5µM,-86
CC(=O)Oc1ccc2c(c1)O/C(=C\c1cccs1)C2=O,n,x,x,x,x,x
CCCCOc1cccc(C(=O)NC(=S)Nc2cccnc2)c1,n,u,u,n,11.2µM,n
CCOc1cc(/C=N\NC(=O)c2ccc(NC(=O)CC)cc2)ccc1OC(=O)c1ccccc1,n,u,n,18.4µM,n,n
CC1CCN(C(=O)Cn2c(-c3cccs3)cc3cc(Cl)ccc32)CC1,n,u,x,16µM,x,x
O=C(Cc1ccccc1)N/N=C/c1cc2c(cc1Cl)OCO2,n,29.1µM,n,u,n,n
COc1ccc(C(=O)NCC(C)NC(=O)c2ccc(OC)c(OC)c2)cc1OC (configuration not stated),n,n,x,n,x,n
COc1ccccc1/C=C1\SC(=S)N(CCC(=O)NCCCN2CCOCC2)C1=O,n,u,n,n,n,n
N#CC1=C2SCN(C3CCCCC3)CN2C(=O)CC1c1ccc(F)cc1 (configuration not stated),n,16µM,x,u,x,x
COc1cc(CN2CCCC(CO)(Cc3cccc(Cl)c3)C2)cc(OC)c1O (configuration not stated),n,u,n,u,n,n
O=C(CCN1C(=O)/C(=C/c2ccccc2)SC1=S)NCCCN1CCOCC1,n,u,n,u,n,-58.9
CCOC(=O)c1c(C)nc2ccccn12,n,n,n,n,n[10 µM],n
CCCc1noc(C(C)Nc2ccc(N3CCCC3=O)c(Cl)c2)n1 (configuration not stated),n,x,x,x,x,x
COc1cccc(/C=C2\SC(=O)N(CCC(=O)N3CCCCC3CCO)C2=O)c1 (configuration not stated),n,u,n,u,n,u
CCC(C)(C)NC(=O)CNc1cccc(-c2nnnn2C)c1,n,x,x,x,x,x
COc1ccc(-c2c(NC(=O)c3ccccc3)oc3ccc(Cl)cc3c2=O)cc1OC,n,x,x,x,x,x
CCc1cccc(C)c1NC(=S)N(CCN(C)C)C(C)c1ccco1 (configuration not stated),n,u,n,18µM,u,n
O=C(NC1CC1)C(=O)N1CCN(C(=O)c2cc3ccccc3[nH]2)CC1,n,x,x,x,x,x
CC(=O)C(C(C)=O)C(NC(=O)c1ccc(C)cc1)(C(F)(F)F)C(F)(F)F,n,x,x,x,x,x
COc1cc(OC)c2c(-c3cccc(-c4ccc(CO)cc4)c3)cc(=O)oc2c1,n,0.58µM,u,1.3µM,n,n
CN(C)C(=O)C(Sc1nncn1-c1ccccc1F)c1ccccc1 (configuration not stated),n,x,x,x,x,x
N#Cc1c(N)oc(-c2ccco2)c1-c1ccco1,n,16µM,n,u,n,u
O=C(CCc1ncc(-c2c(F)cccc2F)o1)Nc1cccc(F)c1,n,x,x,x,x,x
Cc1ccc(-c2nc(Cn3cnc4ccsc4c3=O)co2)cc1,n,x,x,x,x,x
COC(=O)C1=CN(Cc2ccc(OC)cc2)C=C(C(=O)OC)C1c1ccccc1OCc1ccccc1,n,x,x,x,x,x
Cc1ccc(S(=O)(=O)N2CCCC2C(=O)n2nc(C)c(Sc3ccccc3)c2C)cc1 (configuration not stated),-35,x,x,x,x,x
CCOC(=O)c1ccc(N2C(=O)c3n[nH]c(-c4cccs4)c3C2c2cccc(F)c2)cc1 (configuration not stated),n,18µM,x,u,x,x

# Assay outcomes from PubChem BioAssay.
